ClpP mod – qHTS Assay for Activators of ClpP | AID 651965, 2013 | 1.9% of 340,000 active | Potency, µM (series often up to 57.5 µM), for the others: top-dose activity change, negative = active | purified B. subtilis ClpP, FRET peptide cleavage, 20 min; active = well fitted falling curve with a large enough effect; inconclusive = small, poorly fitted or top-dose-only effect; inactive = no such curve, though single readings can be large or run the other way; note: the source files actives as falling curves though it sought activators and does not explain the sign; nearly all actives have a fitted effect of over 65% in size
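FRET quenching reversal measured ClpP activation: 10 microg/mL B. subtilis ClpP at pH 8 with the FRET-FV decapeptide, read at 430 nm after 320 nm excitation. The 20-min minus 0-min signal was scaled between DMSO/no-enzyme wells and ADEP (5.8 microM final).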
Rango-impB inh – qHTS Assay for Inhibitors of Rango (Ran-regulated importin-beta cargo) - Importin beta complex formation; Importin subunit beta-1 (Homo sapiens), Q14974; Rango CFP/YFP FRET sensor + importin beta, 45 min; Potency, µM (titrated, usually from 92.2 µM), for inactives: top-dose inhibition of complex formation; 0.031% of 340,000 active; AID 540263, 2011; calls by dose curve;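 note: 0% = DMSO wells and 100% = buffer wells lacking importin beta; nearly all actives have a fitted effect of over 15% in size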
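FRET biosensor (snurportin 1 IBB flanked by EYFP and cerulean), 50 nM, with compound 5 min, then 0.125 microM importin beta in PBS, 1 mM DTT, 0.02% Tween-20, 0.1% BSA. CFP/YFP ratio read after 45 min at room temperature; pre-read flags interference.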
Rango dissoc inh – qHTS Assay for Inhibitors of RanGTP induced Rango (Ran-regulated importin-beta cargo) - Importin beta complex dissociation. Snurportin-1 (Homo sapiens) + GTP-binding nuclear protein Ran (Homo sapiens) + Importin …. 0.071% of 340,000 active. Potency, µM (highest dose often 46.1 µM), for the others: at the highest dose activity change, negative = inhibition. Biochemical FRET Rango-importin beta, RanGTP-induced dissociation. AID 540253, 2011; calls by dose curve; note: % of control where 0% means no effect; nearly all actives have a fitted effect of over 45% in size
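Rango (0.1 uM)–importin beta (0.25 uM) complex; RanGTP-RCC1 trigger; 45 min RT; CFP/YFP FRET read.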
TDP1 inh – qHTS Assay for Inhibitors of Tyrosyl-DNA Phosphodiesterase (TDP1); Tyrosyl-DNA phosphodiesterase 1 (Homo sapiens), Q9NUW8; recombinant TDP1, AlphaScreen DNA substrate cleavage; Potency, µM (highest dose often 130 µM), for the others: at the highest dose activity change, negative = inhibition, most hits filed as inhibitors; 0.28% of 350,000 active; AID 485290, 2010; note: % is set by controls: 0 for no effect and ±100 for the full control effect; nearly all actives have a fitted effect of over 40% in size
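Here, a 5' biotin and 3' phosphotyrosine-FITC DNA oligonucleotide reports Tdp1 activity: intact substrate bridges AlphaScreen beads, while cleavage leaves a 3' phosphate and drops signal. All incubations at room temperature.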
12-LOX inh – Primary qHTS assay for inhibitors of human arachidonate 12S-lipoxygenase (ALOX12): Round 2; purified 12hLO, xylenol orange hydroperoxide absorbance; Potency, µM (highest dose often 108 µM), without a hit: at the top dose activity change, negative = inhibition, actives largely listed as inhibitors; 1.1% of 580,000 active; AID 1671190, 2021; note: % is set by controls: 0 for no effect and ±100 for the full control effect
Target sequence (P18054 whole entry, looked up): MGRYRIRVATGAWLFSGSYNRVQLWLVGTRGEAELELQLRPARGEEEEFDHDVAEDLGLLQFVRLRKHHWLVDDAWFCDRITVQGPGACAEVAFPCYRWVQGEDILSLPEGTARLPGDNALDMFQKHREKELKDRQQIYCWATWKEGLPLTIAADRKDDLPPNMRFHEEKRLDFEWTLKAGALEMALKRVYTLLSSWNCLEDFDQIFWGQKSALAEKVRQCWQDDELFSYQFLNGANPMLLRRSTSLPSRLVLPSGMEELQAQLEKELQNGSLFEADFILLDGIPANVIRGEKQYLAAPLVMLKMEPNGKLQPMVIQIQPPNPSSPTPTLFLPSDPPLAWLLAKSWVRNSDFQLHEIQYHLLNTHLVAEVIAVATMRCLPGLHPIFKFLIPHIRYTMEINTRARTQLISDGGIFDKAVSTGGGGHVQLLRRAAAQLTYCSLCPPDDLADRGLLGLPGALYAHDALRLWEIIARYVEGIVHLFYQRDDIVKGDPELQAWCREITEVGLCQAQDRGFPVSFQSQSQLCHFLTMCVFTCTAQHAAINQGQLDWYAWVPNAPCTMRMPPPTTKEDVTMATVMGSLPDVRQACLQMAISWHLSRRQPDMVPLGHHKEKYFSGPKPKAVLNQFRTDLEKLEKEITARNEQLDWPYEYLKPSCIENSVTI
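Purified human 12hLO (150 nM final) in 25 mM Hepes, 0.01% Triton X-100, pH 7.0 was preincubated 15 min at room temperature with compound. Then 40 uM arachidonic acid was added, 30 min. Hydroperoxide was read by Fe-XO absorbance ratio 573/405 nm.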
TSG101-PTAP inh – qHTS Assay for Iinhibitors of HIV-1 Budding by Blocking the Interaction of PTAP/TSG101. Tumor susceptibility gene 101 protein (Homo sapiens), Q99816. Potency, µM (titrated, usually from 115 µM), without a hit: at the top dose activity change, negative = inhibition, usual class: inhibitors. Fluorescence polarization, FITC-PTAP peptide / Tsg101 binding. 340,000 tested, under 10 active; active = well fitted inhibition curve with a large enough effect in the main read-out, with a control signal flat, not every such curve was filed as active; inconclusive = small, poorly fitted or top-dose-only effect, or effect the other way, or a change in a side signal; inactive = no such curve, though single readings can be large or run the other way; note: % of control where 0% means no effect
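Tsg101 binding domain (10 uM final) was mixed with compound and a FITC-labeled PTAP peptide (50 nM final) in HEPES pH 7.5 buffer with NaCl, Tween 20, EDTA and TCEP; fluorescence polarization was read after 20 min at r.t.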
* hit, by the source's call; ? = inconclusive; / = not tested or not shown; ! = a repeat was not active; [ ] = remark or other dose. Sampled rows, rich in hits. Any-hit rate of the full collection: about 2.4%. Unless noted, calls come from the whole dose curve; as a rule, active = well fitted curve in the direction sought with a large enough effect; inconclusive = small, poorly fitted or top-dose-only effect, or another doubt; inactive = no such curve, though single readings can be large; an effect the other way counts as inactive or inconclusive. Potency is the fitted concentration of half-maximal effect.

SMILES	ClpP mod	Rango-impB inh	Rango dissoc inh	TDP1 inh	12-LOX inh	TSG101-PTAP inh
CCOc1ccc(C(N)=O)cc1OC	28µM*	0%	-2%	2%	-48%	-4%
O=[N+]([O-])c1cccc(N/N=C/c2cccc(O)c2O)c1	/	5%	-4%	10%	11µM*	0%
CC(C)Sc1oc(-c2ccco2)nc1S(=O)(=O)c1ccc(F)cc1	-5%	?	?	4%	28µM*!	-4%
FC(F)(F)c1ccccc1-c1cc(NCCN2CCOCC2)ncn1	/	/	/	/	-20%	/
Oc1c(CN2CCCC(C(F)(F)F)C2)cc(Cl)c2ccccc12 (stereo not drawn)	-1%	-2%	-3%	/	16µM*	6%
O=C(Nc1cccc2c1CCCC2)c1cc([N+](=O)[O-])cc([N+](=O)[O-])c1	28µM*	2%	-4%	-3%	0%	-1%
COc1ccc(-n2ccnc2CN2CCC(Cc3nncn3C)CC2)cc1	/	/	/	/	23%	/
Cc1nc(C(=O)Nc2ccc(Cl)cc2Cl)nn1-c1cc(OC(C)C)c(Cl)cc1Cl	28µM*	4%	0%	-4%	-5%	-6%
COc1ccc(C2NC(=O)c3c(sc4c3CCN(C)C4)N2)cc1O (stereo not drawn)	?	/	/	/	-18%	/
COc1ccc(CNC[C@H]2Cn3c(-c4ccc(Cl)cc4)cnc3CO2)cc1	/	/	/	/	45µM*	/
O=S(=O)(c1ccc2nc(-c3ccco3)c(-c3ccco3)nc2c1)N1CCOCC1	-11%	?	?	1%	14µM*	-3%
COc1ccc(C(=O)N2C[C@@H]3OCC(=O)N(Cc4ccc(OC(F)(F)F)cc4)[C@@H]3C2)cc1	/	/	/	/	-20%	/
CCN(CC)CCCN(C/C=C/c1ccccc1)C/C=C/c1ccccc1	/	/	/	/	0.71µM*	/
Cc1cc(CNC(=O)[C@@H]2CCC[C@@H](NCc3nccs3)CN(C)C(=O)C2)no1	/	/	/	/	-9%[176 µM]	/
Cc1ccc2cc(C#N)c(NCc3ccco3)nc2c1	25µM*	1%	-8%	-3%	?	1%
COc1cccc(CNC(=O)c2ccccc2N)c1	5.6µM*	0%	12%	9%	0%	-1%
COc1ccc(-c2nc3cc(C)ccc3cc2CN(C(=O)c2ccc(C)s2)C2CC2)cc1OC	/	/	/	/	1%	/
Cc1ccc(C(c2sc3nc(-c4ccco4)nn3c2O)N2CCOCC2)cc1 (stereo not drawn)	1%	/	/	0%	14µM*	/
Cc1ccc(-n2nc(CO)c(C(=O)NCCCCc3ccccc3)n2)cc1	10µM*	/	/	2%	-14%	/
CC(C)(NC(=O)/C=C/c1cccnc1)c1ccc(Br)cc1	/	/	/	/	15%	/
O=C(NCCCCc1ccccc1)c1nn(-c2ccccc2)nc1CO	?	/	/	-7%	-14%	/
Cc1cnc(NC(=O)c2occc2-c2ccccc2)s1	/	/	/	/	22%	/
O=C(CCc1ccccc1)Nc1ccc2c(c1)OCCO2	28µM*	0%	0%	3%	0%	-6%
COc1ccc(-c2ocnc2C(=O)Nc2ccccc2OC)cc1	/	/	/	/	-3%	/
